Drawing on PubChem BioAssay (EPA / NIEHS), this text covers outcome and AC50 for 30 molecules.

Molecules are shown by their SMILES. Active and inactive are the calls of the source. The calls were made as follows: active = hit-call score of the fitted dose curve at least 0.9, where 1 is the maximum; inactive = score below 0.9.

Read-out in the assay: Decorin, DCN (gene 1634)
The assay can be described thus: BSK_MyoF_Decorin: BioMAP Diversity Plus: MyoF Assay for Decorin Biomarker Activity (AID 2284265). Particulars: primary human lung fibroblasts. As for the experimental part: BSK_MyoF is a cell-based, multiplexed-readout assay that uses lung fibroblasts, […], with measurements taken at 24 hours after chemical dosing in a microplate: 96-well plate.BSK_MyoF_Decorin is an assay component measured in the BSK_MyoF assay. It measures Decorin antibody related to regulation of gene expression using ELISA technology.Data from the assay component BSK_MyoF_Decorin was analyzed at the endpoint, BSK_MyoF_Decorin, in the positive analysis fitting direction relative to DMSO as the negative control and baseline of activity. Using a type of binding reporter, gain or loss-of-signal activity can be used to understand protein changes. To generalize the intended target to other relatable targets, this assay endpoint is annotated to the 'cell adhesion molecules' intended target family, where the subfamily is 'decorin'.
The levels of cell surface (or secreted, indicated by the prefix "s") biomarker endpoints were measured by ELISA. Overt cytotoxicity to cells in confluent adherent cultures (all systems other than the BT system) was assessed by measuring total protein levels using sulforhodamine B (SRB) staining in parallel cultures at the time of biomarker measurements, indicated as SRB endpoints. For proliferation assays for adherent cell types, individual cell types are cultured at sub-confluence and relative cell numbers quantified by SRB staining at time points optimized for each system (48 h: 3C and CASM3C systems; 72 h: BT and HDF3CGF systems; 96 h: SAg system). SRB was performed by staining cells with 0.1% SRB after fixation with 10% TCA and reading wells at 560 nm.Viability and proliferation of PBMC (T cells) was quantified by Alamar Blue reduction for the SAg and BT systems. For PBMC viability (referred to as PBMC Cytotoxicity within the assay endpoint names), cells were plated (75,000/well in a 96-well plate) and then chemical samples added for 1 h before addition of activators, SEB and TSST-1 (20 ng/mL final concentration each). Cells were incubated for 90 h. Then, Alamar Blue (20 uL/well) (Invitrogen, Cat DAL1100) was added for 6 h, and the plates were read with a fluorescence microplate reader at 546/580 nm (excitation/emission). For PBMC proliferation, cells were plated and activated as above but incubated for only 16 h prior to addition of Alamar Blue. Plates were read after 6 h.
As to `O=[N+]([O-])C=Cc1ccccc1`, the result was inactive. Take `CC(C)(C)C(O)C(Oc1ccc(-c2ccccc2)cc1)n1cncn1` (stereo not given): the AC50 was 36.5 µM (active). `CC(=O)/C=C/c1ccccc1`: the result was inactive. Regarding `Clc1ccc(-c2ccccc2)cc1`, the result was inactive.

As to `CCC(C)c1cc([N+](=O)[O-])cc([N+](=O)[O-])c1OC(=O)C=C(C)C` (stereo not given), the AC50 was 20 µM (active).

Take `CC(C)COP(=O)(OCC(C)C)OCC(C)C`: the result was inactive. For the molecule `CCCOC(=O)c1ccccc1C(=O)OCCC`, the outcome was inactive.

Turning to `O=C(O)CCCc1ccc(N(CCCl)CCCl)cc1`, the result was inactive. For `CNC(=O)Oc1cc(C)c(SC)c(C)c1`, the outcome was inactive. Regarding `C=CC(=O)OCC(CC)CCCC` (stereo not given), the half-maximal activity concentration (AC50) was 0.016 µM (active). For the molecule `CC(C)CCCCCCCOP(=O)(Oc1ccccc1)Oc1ccccc1`, the half-maximal activity concentration (AC50) was 8.75 µM (active). With `O=c1c2ccccc2c(=O)c2c1cc(Cl)c1[nH]c3c([nH]c12)c(Cl)cc1c(=O)c2ccccc2c(=O)c13`, the result was inactive. On to `O=C1C=CC(=O)C=C1`, for which the result was inactive.

On to `O=S(=O)(c1ccccc1)c1ccccc1`, for which the outcome was inactive. On to `O=C1C(Cl)=C(Cl)C(=O)C(Cl)=C1Cl`, for which the outcome was inactive. As to `CC(C)CCCCCCCOC(=O)c1ccccc1C(=O)OCCCCCCCC(C)C`, the result was inactive. On to `C=CCN(CC=C)C(=O)C(Cl)Cl`, for which the outcome was inactive. As for `CCCCCCCCCCCC#N`, the result was inactive. In the case of `CC(C)(c1cc(Cl)c(O)c(Cl)c1)c1cc(Cl)c(O)c(Cl)c1`, the result was inactive. On to `Cc1ccc(OP(=O)(Oc2ccc(C)cc2)Oc2ccc(C)cc2)cc1` (tested in a mixture with another compound), for which the result was inactive. `CC(C)(C)C(=O)CCl`: the outcome was inactive. As to `O=c1[nH]c(Cl)c(Cl)cc1Cl`, the result was inactive.

`COC(C)(C)CCC[C@H](C)C/C=C/C(C)=C/C(=O)OC(C)C`: the outcome was inactive. As to `CCc1cc(C)cc(CC)c1-c1c(OC(=O)C(C)(C)C)n2n(c1=O)CCOCC2`, the outcome was inactive.

Take `CC1(C)[C@H](C(=O)O[C@H](C#N)c2cccc(Oc3ccccc3)c2)[C@@H]1C=C(Br)Br`: the outcome was inactive. As to `Nc1ccc(-c2ccc(N)c(N)c2)cc1N`, the outcome was inactive.

Take `O=P1(NCCCl)OCCCN1CCCl` (stereo not given): the outcome was inactive.

Consider `COCC(=O)N(c1c(C)cccc1C)N1CCOC1=O`, for which the outcome was inactive.

`Oc1cc(Cl)ccc1Cl`: the result was inactive. Turning to `c1ccc(Nc2ccc3ccccc3c2)cc1`, the outcome was inactive.

As a reminder, the AC50 is the midpoint of the concentration-response curve, whichever way the signal moves.
